KB-3-1 tox: kills parental KB-3-1 adenocarcinoma cells; AID 1347075; hit rate 1.4% among 400,000; KB-3-1 viability, CellTiter-Glo ATP luminescence, 72 h; Potency, µM (top dose mostly 46.1 µM), usual class: cytotoxic; further: nearly all actives have a fitted effect of over 60% in size
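Multi-concentration cytotoxicity screen in KB-3-1 cells grown in DMEM lacking phenol red with 10% FBS. After 72 h at 37 °C with compound, ATP-dependent luminescence was recorded.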
HT1080 IDH1KD tx: toxicity to HT-1080 IDH1 knockdown cells (counter line); HT-1080 IDH1 knockdown viability, ATP luminescence, 48 h; Potency, µM (series often up to 46.1 µM), for inactives: top-dose activity, negative = toxicity, usual class: cytotoxic; hit rate 2% among 360,000; AID 686971;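 further: 0% = DMSO wells and -100% = cell-free medium wells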
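After a 2 h attachment period, IDH1KD HT-1080 cells took pin-transferred compound for 48 h at 37 °C; ATP-based luminescence after 10 min room-temperature reagent incubation reported viability.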
HT1080-NT tox: kills 2HG-producing HT-1080-NT fibrosarcoma cells. HT-1080-NT fibrosarcoma viability, CellTiter-Glo ATP luminescence, 48 h. Potency, µM (top dose mostly 46.1 µM), for the others: at the highest dose activity, negative = less viability, actives largely listed as cytotoxic. hit rate 1.6% among 360,000;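 further: NT is the 2HG producing partner of a matched IDH1 knockdown line; 0% = DMSO-treated cells and -100% = media-only wells without cells; nearly all actives have a fitted effect of over 55% in size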
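Fibrosarcoma NT cells, 750 per well in 5% FBS RPMI, were exposed to compound for 48 hours. Viability: CellTiter-Glo luminescence.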
TDP1 cell noCPT: qHTS for Inhibitors of human tyrosyl-DNA phosphodiesterase 1 (TDP1): qHTS in cells in absence of CPT. hit rate 15% among 420,000. Potency, µM (highest dose often 46.2 µM), for inactives: at the top dose activity change, negative = growth inhibition, actives largely listed as inhibitors. DT40 Tdp1-/- hTDP1 cells, no CPT, ATP luminescence, 48 h; further: nearly all actives have a fitted effect of over 55% in size
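Stably hTDP1-transfected Tdp1-null chicken DT40 cells were treated with library compounds minus camptothecin and grown for at least 48 hr at 37 °C, after which cellular ATP was quantified by luminescence.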
DT40 TDP1 CPT: growth inhibition of DT40 Tdp1-/-;hTDP1 cells with camptothecin (screen for TDP1 inhibitors). chicken DT40 Tdp1-/-;hTDP1 cells + 20 nM CPT, ATP luminescence, 48 h. Potency, µM (titrated, usually from 46.2 µM), for the others: top-dose activity change, negative = growth inhibition, most hits filed as inhibitors. hit rate 12% among 420,000; further: nearly all actives have a fitted effect of over 55% in size
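Cell growth measured by CellTiter-Glo luminescence after a minimum 48 h, 37 C compound exposure with 20 nM CPT in Tdp1-knockout DT40 cells stably expressing hTDP1, seeded 400/well; qHTS titration format.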
KB-V1 cytotox: kills drug-selected multidrug resistant KB-V1 cells. KB-V1 MDR cells viability, CellTiter-Glo, 72 h. Potency, µM (doses to about 46.1 µM), hits mostly cytotoxic. hit rate 3.4% among 400,000; further: nearly all actives have a fitted effect of over 60% in size
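qHTS viability screen in drug-selected KB-V1 MDR cells: 72 h compound treatment at 37 degrees C, ATP luminescence end point.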
Numbers without * were called inactive; i = inactive; ? = inconclusive; · = not tested or not shown; [ ] = another dose, or the depositor's remark. Only some compounds are listed: those with a hit (about 19% of all), similar ones and a draw of the others. The call rests on the fitted dose curve; in most records, active means well fitted curve in the direction sought with a large enough effect; inconclusive means small, poorly fitted or top-dose-only effect, or another doubt; inactive means no such curve, though single readings can be large; an effect the other way counts as inactive or inconclusive. Unless noted, on the % scale 0 is the no-effect control and ±100 the full control effect; potency means the concentration at half of the fitted maximal effect.

SMILES	KB-3-1 tox	HT1080 IDH1KD tx	HT1080-NT tox	TDP1 cell noCPT	DT40 TDP1 CPT	KB-V1 cytotox
O=C(Cc1cccc2ccccc12)NCCOc1ccccc1F	i	-15%	-5%	-24%	-27%	?
COc1ccc(CCN(C)C(=O)c2cc(-c3ccccc3)nc3ccc(C)cc23)cc1OC	i	-5%	0%	?	?	i
Cc1ccc(CNC(=O)CN(C(=O)C2(C)CC(=O)N=C3C=CC=CN32)c2ccccc2F)cc1 (configuration not stated)	i	0%	4%	?	-15%	i
CCOC(=O)[C@]12CCCC=C1N(Cc1cccc3ccccc13)C(=O)[C@H](CC(=O)NCc1ccccc1)C2	i	?	?	23µM*	?	?
CC1(C)CC(=O)C=C(c2cccc(OC(=O)c3ccc(-c4ccccc4)cc3)c2)C1=O	i	-6%	-1%	?	-8%	i
Cc1csc(NC(=O)C(C)N2C(=O)c3ccccc3S2(=O)=O)n1 (configuration not stated)	i	-2%	6%	23%	-3%	i
COc1ccc(-c2cc(-c3ccc(F)cc3)nc3c2COc2ccc(F)cc2-3)cc1	i	·	·	?	?	?
C=CCN1C(=O)c2ccc(C(=O)N3CCN(S(=O)(=O)c4cc(C)ccc4C)CC3)cc2C1=O	i	1%	0%	-4%	2%	i
COc1ccc(NC(=O)COC(=O)Cn2cnc3ccccc3c2=O)c(OC)c1	i	0%	11%	-17%	-4%	i
Cc1ccccc1C(=O)N/N=C/c1ccc(OCC(=O)N2CCCCC2)cc1	i	?	?	?	-28%	i
Cc1cccc(/C(N)=N/OC(=O)c2ccoc2C)c1	?	16µM*	?	?	0.65µM*	?
CCOc1ccc2ncc(S(=O)(=O)c3ccccc3)c(N3CCN(c4ccccc4)CC3)c2c1	i	21%	24%	?	15µM*	i
COc1cc(/C=C2\N=C(c3ccccc3)NNC2=O)cc(OC)c1OC	4.6µM*	3.3µM*	4.6µM*	4.6µM*	5.2µM*	4.1µM*
CC(=O)Nc1ccc(S(=O)(=O)N(C)CC(=O)OCC(=O)c2ccc3c(c2)NC(=O)CO3)cc1	i	10%	6%	7%	2%	i
COc1ccc(/C=C/C(=O)NCCCc2ccccc2)cc1	i	17%	22%	5%	-7%	i
CCCCCCN1C[C@@H](n2cc(C3CC3)nn2)[C@H](O)C[C@@H]1c1ccc(OC)cc1	i	-6%	-11%	15µM*	18µM*	?
Cc1cccc(N2CCN(C(=O)CC(NC(=O)c3ccccc3Cl)c3ccccc3)CC2)c1C (configuration not stated)	i	-16%	-17%	?	18µM*	i
COc1ncnc2c1ncn2CCCNCC(C)c1ccccc1 (configuration not stated)	i	-1%	8%	-8%	3%	i
CCCN(CCC)CCNC(=O)c1sc2nc3n(c(=O)c2c1C)CCCCC3	i	·	·	-25%	?	i
C(=N\Nc1nc2ccccc2[nH]1)/c1cccc2nccnc12	?	?	?	4.1µM*	2.9µM*	?
Cc1ccc(C(=O)NCC(c2ccco2)S(=O)(=O)c2ccc(Cl)cc2)cc1C (configuration not stated)	i	·	·	21µM*	16µM*	i
CC(=O)Nc1ccc(SCC(=O)N(C)CC(=O)Nc2ccccc2Cl)cc1	i	9%	-2%	?	-21%	i
O=C(c1cccc(Cl)c1Cl)N(Cc1ccco1)Cc1cccs1	i	·	·	11µM*	?	i
Cn1nc(C(F)(F)F)c(-c2cccc(C(F)(F)F)c2)c1NC(=O)Nc1ccc(F)cc1	i	-17%	-16%	15µM*	16µM*	?
S=C(NCCCN1CCOCC1)N1CCN(c2ccccc2)CC1	i	2%	21%	-5%	2%	i
SMILES	KB-3-1 tox	HT1080 IDH1KD tx	HT1080-NT tox	TDP1 cell noCPT	DT40 TDP1 CPT	KB-V1 cytotox
CCc1nnc(NC(=O)CSc2nc3cc(OC)ccc3cc2C)s1	i	4%	-3%	8.2µM*	-28%	i
COc1cc2c(cc1O)CCN[C@]21CS[C@@H]2c3c(OC(C)=O)c(C)c4c(c3[C@H](COC1=O)N1[C@@H]2[C@H]2c3c(cc(C)c(OC)c3O)C[C@@H]([C@@H]1O)N2C)OCO4	·	·	·	0.0043µM*	0.0043µM*	·
CC(C)c1ccc2c(c1)NC(c1ccncc1)=NC(c1cccs1)=N2	i	·	·	16µM*	?	i
Cc1cccc(C(=O)OCC(=O)N(CC(C)C)c2c(N)n(Cc3ccccc3)c(=O)[nH]c2=O)c1C	i	0%	3%	?	?	i
COc1ccc(NC(=O)Cn2c(C)cc(=O)c3ccccc32)cc1	i	?	-20%	12µM*	10µM*	i
CN(C)C(CNC(=O)c1ccc2ccccc2n1)c1ccccc1 (configuration not stated)	i	1%	-6%	18µM*	?	?
COCCCN=C1NN=C(c2cc(C)n(Cc3ccco3)c2C)CS1	?	1.6µM*	1.6µM*	0.029µM*	0.65µM*	?
Cc1ccc(C)c(N2CCN(C(=O)Cc3ccc(-n4c(=O)[nH]c5ccsc5c4=O)cc3)CC2)c1	i	-14%	-8%	?	?	i
CSc1ncccc1C(=O)OCC(=O)Nc1nc(C)c(Cl)cc1Cl	i	-3%	1%	-5%	-7%	i
Cc1cc(NO)nc(-c2ccc(Br)cc2)n1	i	-8%	10µM*	-38%	-22%	i
COc1ccc(CNC(=O)C(C)n2nc(C)c3c(C)n(-c4ccc(C)cc4)nc3c2=O)cc1 (configuration not stated)	?	-6%	-20%	?	18µM*	?
CCOC(=O)C(C)/C(C)=N\Nc1ccc([N+](=O)[O-])cc1[N+](=O)[O-] (configuration not stated)	i	-22%	-1%	?	?	i
CCOC(=O)N1CCN(C(=O)c2cn(CC(C)C)c(=O)c3c2c2ccccc2n3C)CC1	i	-4%	13%	?	?	i
O=C(CSc1cccc[n+]1[O-])c1cc(Cl)ccc1Cl	i	2.3µM*	-25%	0.29µM*	0.01µM*	i
COC(=O)[C@]12CCCCC=C1N(Cc1ccc3c(c1)OCO3)C(=O)[C@H](CC(=O)NCCCCc1ccccc1)C2	i	?	?	?	?	16µM*
COc1ccc(NC(=O)c2oc3c(c2C)-c2nn(Cc4ccccc4Cl)cc2CC3)cc1OC	·	·	·	21µM*	21µM*	·
CC(=O)N1CCC2(CC1)CN(c1cccc(-c3ccccc3)c1)C2	·	·	·	?	-26%	·
O=C(c1ccc(Cn2cc(Br)cn2)cc1)N1N=C(C(F)F)CC1(O)C(F)F (configuration not stated)	i	-1%	-11%	?	-20%	i
